The list is not random: actives were taken first. Their share in the collection is about 19%.
IL-1B inflam inh = qHTS for Inhibitors of Inflammasome Signaling: IL-1-beta AlphaLISA Primary Screen; THP-1 LPS/ATP IL-1B secretion, AlphaLISA, 16 h; stronger effect = lower value; activity change, % at 57.5 µM; actives 4.7% (n = 360,000); AID 743279, 2014; in the data active = activity change below about -50%; inconclusive = mostly about -30% to -49%
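Secreted IL-1B measured by AlphaLISA bead assay after 16 h compound exposure of THP-1 cells; compounds (final up to 57.5 uM) added 1 h before LPS (250 ng/mL) and ATP (1.25 mM) stimulation; lower signal means less secretion.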
uPA generation = qHTS for Inhibitors of Cell Surface uPA Generation | cell surface uPA generation assay, qHTS | Potency, µM (doses to about 38.3 µM), without a hit: at the top dose activity change, negative = inhibition, most hits filed as inhibitors | actives 0.31% (n = 330,000) | AID 540303, 2011; active = well fitted inhibition curve with a large enough effect; inconclusive = small, poorly fitted or top-dose-only effect; inactive = no such curve, though single readings can be large or run the other way; tested in mouse RAW 264.7 cells; also: potency is read from the fitted curve at half-maximal effect; nearly all actives have a fitted effect of over 55% in size
HT1080-NT tox = qHTS for induction of synthetic lethality in tumor cells producing 2HG: qHTS for the HT-1080-NT fibrosarcoma cell line; HT-1080-NT fibrosarcoma viability, CellTiter-Glo ATP luminescence, 48 h; Potency, µM (highest dose often 46.1 µM), for inactives: at the top dose activity, negative = less viability, usual class: cytotoxic; actives 1.6% (n = 360,000); AID 686970, 2013;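 also: NT is the 2HG producing partner of a matched IDH1 knockdown line; potency is read from the fitted curve at half-maximal effect; 0% = DMSO-treated cells and -100% = media-only wells without cells; nearly all actives have a fitted effect of over 55% in size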
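Read-out is CellTiter-Glo luminescence after 10 minutes at room temperature, following 48 hours' compound treatment of HT-1080-NT cells (750 cells/well, RPMI, 5% FBS, 37 degrees C).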
HT1080 IDH1KD tx = qHTS for induction of synthetic lethality in tumor cells producing 2HG: qHTS for the HT-1080-IDH1KD cell line | actives 2% (n = 360,000) | Potency, µM (series often up to 46.1 µM), without a hit: top-dose activity, negative = toxicity, usual class: cytotoxic | HT-1080 IDH1 knockdown viability, ATP luminescence, 48 h;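 also: potency is read from the fitted curve at half-maximal effect; 0% = DMSO wells and -100% = cell-free medium wells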
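After a 2 h attachment period, IDH1KD HT-1080 cells took pin-transferred compound for 48 h at 37 °C; ATP-based luminescence after 10 min room-temperature reagent incubation reported viability.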
DT40 TDP1 no CPT = qHTS for Inhibitors of human tyrosyl-DNA phosphodiesterase 1 (TDP1): qHTS in cells in absence of CPT | Potency, µM (highest dose often 46.2 µM), for inactives: top-dose activity change, negative = growth inhibition, actives largely listed as inhibitors | DT40 Tdp1-/- hTDP1 cells, no CPT, ATP luminescence, 48 h | actives 15% (n = 420,000); also: potency is read from the fitted curve at half-maximal effect; nearly all actives have a fitted effect of over 55% in size
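Chicken DT40 Tdp1-/- cells complemented with human TDP1, screened without camptothecin (DMSO vehicle only), 400 cells/well. Compounds pin-transferred, cells incubated at 37 °C for at least 48 hr. Growth read as ATP-dependent luminescence (CellTiter-Glo, 30 min at RT).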
TDP1 cell CPT = qHTS for Inhibitors of human tyrosyl-DNA phosphodiesterase 1 (TDP1): qHTS in cells in presence of CPT; chicken DT40 Tdp1-/-;hTDP1 cells + 20 nM CPT, ATP luminescence, 48 h; AID 686979, 2013; actives 12% (n = 420,000); Potency, µM (titrated, usually from 46.2 µM), for the others: at the top dose activity change, negative = growth inhibition, most hits filed as inhibitors; also: potency is read from the fitted curve at half-maximal effect; nearly all actives have a fitted effect of over 55% in size
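Chicken DT40 Tdp1-/- cells complemented with human TDP1, 400 cells/well, exposed to compounds plus 20 nM camptothecin for at least 48 h at 37 C; viability read as ATP content by CellTiter-Glo luminescence.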
Numbers without * were called inactive; [ ] = dose if it differs, or a comment. Unless noted, calls follow the shape of the dose curve; as a rule, active = well fitted curve in the direction sought with a large enough effect; inconclusive = small, poorly fitted or top-dose-only effect, or another doubt; inactive = no such curve, though single readings can be large; an effect the other way counts as inactive or inconclusive. Unless noted, % is scaled to controls: 0 for no effect and ±100 for the full control effect.

What do the screens show for `CCOP(=O)(/C=C(\Cl)c1ccccc1)C(O)c1ccc(F)cc1` (stereo not given)?
IL-1B inflam inh: -13.1; uPA generation: -2.9%; HT1080-NT tox: 15.3%; HT1080 IDH1KD tx: 4.4%; DT40 TDP1 no CPT: 16.4µM*; TDP1 cell CPT: inconclusive

How did O=C(CCS(=O)(=O)Cc1ccccc1)Nc1nc2c(s1)CCCC2 do in these assays?
IL-1B inflam inh: 58.0; uPA generation: inconclusive; HT1080-NT tox: inconclusive; HT1080 IDH1KD tx: 8.91µM*; DT40 TDP1 no CPT: 25.9µM*; TDP1 cell CPT: inconclusive

What do the screens show for `COc1ccc(CCNc2nc3c(c(=O)n(C)c(=O)n3C)n2Cc2ccc(F)cc2)cc1OC`?
DT40 TDP1 no CPT: 3.26µM*; TDP1 cell CPT: 6.51µM*

What do the screens show for `CC1([N+](=O)[O-])COP(=O)(NC2CC2)OC1` (stereo not given)?
IL-1B inflam inh: 1.3; uPA generation: 4.1%; HT1080-NT tox: 16.1%; HT1080 IDH1KD tx: 19.4%; DT40 TDP1 no CPT: -11.9%; TDP1 cell CPT: 4.1%

What do the screens show for `Cc1cccc(-n2c(=O)c3c(c4cc(C)ccc4n3C)n(CC(=O)Nc3ccc(C)c(C)c3)c2=O)c1`?
DT40 TDP1 no CPT: inconclusive; TDP1 cell CPT: -19.8%

What do the screens show for `Cc1sc2ncnc(N3CCN(S(=O)(=O)c4ccc(Br)cc4)CC3)c2c1C`?
IL-1B inflam inh: -12.2; uPA generation: 16.6%; HT1080-NT tox: -3.7%; HT1080 IDH1KD tx: 9.7%; DT40 TDP1 no CPT: 11.6µM*; TDP1 cell CPT: 13µM*

How did CCOCCCNC(=O)c1c[nH]c2ccc(S(=O)(=O)N(C)c3ccc(Cl)cc3F)cc2c1=O do in these assays?
DT40 TDP1 no CPT: 16.4µM*; TDP1 cell CPT: 23.1µM*

How did O=C(c1ccccc1)C(CN1CCCC1)c1ccccc1 (stereo not given) do in these assays?
IL-1B inflam inh: -103.5*; uPA generation: -6.9%; HT1080-NT tox: 20.6µM*; HT1080 IDH1KD tx: 13µM*; DT40 TDP1 no CPT: 1.64µM*; TDP1 cell CPT: 1.84µM*

How did Cc1ccccc1N1CCN(C2CCCN(C(=O)COc3ccccc3)C2)CC1 (stereo not given) do in these assays?
IL-1B inflam inh: 20.0; uPA generation: -6.0%; HT1080-NT tox: -13.9%; HT1080 IDH1KD tx: 0.8%; DT40 TDP1 no CPT: 20.6µM*; TDP1 cell CPT: 25.9µM*

What do the screens show for `CN(C)CCN=Cc1c(O)n(C2CCCCCC2)c(=O)[nH]c1=O`?
IL-1B inflam inh: 8.6; uPA generation: -6.0%; HT1080-NT tox: -0.2%; HT1080 IDH1KD tx: -11.7%; DT40 TDP1 no CPT: -1.9%; TDP1 cell CPT: -5.8%

Results for CCS(=O)CCSP(=O)(OC)OC (stereo not given) ?
DT40 TDP1 no CPT: -5.2%; TDP1 cell CPT: 11.6%

How did CCCCn1c(=O)c(C(=O)Nc2ccccc2S(N)(=O)=O)c(O)c2ccccc21 do in these assays?
IL-1B inflam inh: -10.8; HT1080-NT tox: inconclusive; HT1080 IDH1KD tx: inconclusive; DT40 TDP1 no CPT: inconclusive; TDP1 cell CPT: inconclusive

Results for O=S(=O)(c1ccc(F)cc1)N1CN2CCN(C2)C1 ?
IL-1B inflam inh: 1.7; uPA generation: 20.8%; HT1080-NT tox: 0.0%; HT1080 IDH1KD tx: 0.9%; DT40 TDP1 no CPT: inconclusive; TDP1 cell CPT: inconclusive
